Each compound was assayed on T1, MEK1. Conditions: concentration: 1 μM,replicates: in singlicate; n = 1.
T1 construct: gene MAP2K1
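Note: KINOMEscan kinase panel screen.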

Row | Structure (SMILES) | %Inh [%]
1 | Cl.Cl.Nc1nc(-c2ccc3c(N)n[nH]c3c2)cc(N2CCCC(NC(=O)c3ccccc3)C2)n1 (centres unmarked) [GSK2286775] | 0
2 | CC(C)Nc1cc(-c2ccc3c(N)n[nH]c3c2)nc(N)n1 [GSK2221681] | 0
3 | COc1ccc(C[C@@H](CN)NC(=O)c2cc(Br)c(-c3ccnc4[nH]ccc34)s2)cc1.Cl.Cl [GSK1389063] | 1
4 | C[C@H]1Oc2cc(cnc2N)-c2c(nn(C)c2C#N)CN(C)C(=O)c2ccc(F)cc21 | 0
5 | Cc1ccc2c(-c3ccncc3)c(-c3ccc(F)cc3)nn2c1.Cl [GW461484] | 0
6 | C=CC(=O)Nc1cc2c(Nc3ccc(F)c(Cl)c3)ncnc2cc1OCCCN1CCOCC1 [GW781483] | 38
7 | CNC(=O)c1ccccc1Sc1ccc2c(/C=C/c3ccccn3)n[nH]c2c1 | 0
8 | C[C@@H](Oc1cc(-c2cnn(C3CCNCC3)c2)cnc1N)c1c(Cl)ccc(F)c1Cl | 12
9 | CCN(CC)CCOc1ccc(Nc2ncc3cc(-c4c(Cl)cccc4Cl)c(=O)n(C)c3n2)cc1 [SB-601273] | 98.1
10 | CN(C)CCOc1ccc(-c2cc(-c3c[nH]nc3-c3ccccn3)ccn2)cc1 [GW835314] | 0
11 | Cl.Oc1cc(-c2nc(-c3ccccc3)[nH]c2-c2ccncc2)ccc1Cl [SB-386023] | 0
12 | CC(C)N1C(=O)Cc2cc(Nc3ncc(C(F)(F)F)c(NCc4cccc(S(C)(=O)=O)c4)n3)ccc21 | 27
13 | O=C(NCCNc1ccnc(NCc2ccc(F)cc2)n1)c1cc2ccccc2s1 [GSK1379944] | 0
14 | CCn1c(-c2nonc2N)nc2c(C#CC(C)(C)O)nc(OCCN)cc21.Cl.Cl [GSK902056] | 0
15 | NC(=O)c1cc(-c2ccccc2)cc2c(C3CCNCC3)c[nH]c12 [GSK301362] | 0
16 | CCN(CC)CCCCNc1ncc2cc(-c3c(Cl)cccc3Cl)c(NC(=O)NC(C)(C)C)nc2n1 | 23
17 | Nc1nc(Nc2ccccc2)cc(-c2ccc3c(N)n[nH]c3c2)n1 [GSK2225749] | 0
18 | Cc1occc1-c1nc(N)c(OC[C@@H](N)Cc2c[nH]c3ccccc23)cc1-c1cc2c(C)n[nH]c2cn1 [GSK1660450] | 0
19 | Cl.Cl.NC[C@H](CC1CCCCC1)NC(=O)c1cc(Br)c(-c2ccnc3[nH]ccc23)s1 [GSK1581427] | 0
20 | Cc1n[nH]c2ccc(-c3cc(OC[C@@H](N)Cc4ccccc4)cnc3-c3ccoc3)cc12.O=C(O)C(F)(F)F.O=C(O)C(F)(F)F [GSK507358] | 37
21 | C[C@@H]1CCN(C(=O)CC#N)C[C@@H]1N(C)c1ncnc2[nH]ccc12 | 0
22 | O=C(NCCCN1CCOC1=O)c1cnc(NCc2cc(Cl)ccc2Cl)nc1NC1CCCC1 | 0
23 | Cc1cc(C(=O)Nc2ccc(Oc3ccc4nc(NC(=O)C5CC5)cn4n3)cc2)nn1-c1ccccc1 | 0
24 | Cc1ccc(-n2nc(C(C)(C)C)cc2NC(=O)Nc2ccc(OCCN3CCOCC3)c3ccccc23)cc1 [GW839464] | 0
25 | Cc1cc2cn[nH]c2cc1-c1cccc2c(N)c(C(N)=O)nnc12 | 28
26 | Cl.Cl.NC[C@H](Cc1ccc(C(F)(F)F)cc1)NC(=O)c1cc(Br)c(-c2ccnc3[nH]ccc23)s1 [GSK1487252] | 0
27 | CN(C)CC(O)COc1ccc(Nc2nccc(-c3cnn4nc(N5CCOCC5)ccc34)n2)cc1 (centres unmarked) [GW767488] | 24

What follows are compounds tested on T2, MEK2. Conditions: concentration: 1 μM,replicates: in singlicate; n = 1.
T2 construct: gene MAP2K2

Row | Structure (SMILES) | %Inh [%]
28 | Cl.Cl.Nc1nc(-c2ccc3c(N)n[nH]c3c2)cc(N2CCCC(NC(=O)c3ccccc3)C2)n1 (centres unmarked) [GSK2286775] | 0
29 | CC(C)Nc1cc(-c2ccc3c(N)n[nH]c3c2)nc(N)n1 [GSK2221681] | 0
30 | COc1ccc(C[C@@H](CN)NC(=O)c2cc(Br)c(-c3ccnc4[nH]ccc34)s2)cc1.Cl.Cl [GSK1389063] | 22
31 | C[C@H]1Oc2cc(cnc2N)-c2c(nn(C)c2C#N)CN(C)C(=O)c2ccc(F)cc21 | 30
32 | Cc1ccc2c(-c3ccncc3)c(-c3ccc(F)cc3)nn2c1.Cl [GW461484] | 0
33 | C=CC(=O)Nc1cc2c(Nc3ccc(F)c(Cl)c3)ncnc2cc1OCCCN1CCOCC1 [GW781483] | 63
34 | CNC(=O)c1ccccc1Sc1ccc2c(/C=C/c3ccccn3)n[nH]c2c1 | 0
35 | C[C@@H](Oc1cc(-c2cnn(C3CCNCC3)c2)cnc1N)c1c(Cl)ccc(F)c1Cl | 20
36 | CCN(CC)CCOc1ccc(Nc2ncc3cc(-c4c(Cl)cccc4Cl)c(=O)n(C)c3n2)cc1 [SB-601273] | 98.7
37 | CN(C)CCOc1ccc(-c2cc(-c3c[nH]nc3-c3ccccn3)ccn2)cc1 [GW835314] | 18
38 | Cl.Oc1cc(-c2nc(-c3ccccc3)[nH]c2-c2ccncc2)ccc1Cl [SB-386023] | 2
39 | CC(C)N1C(=O)Cc2cc(Nc3ncc(C(F)(F)F)c(NCc4cccc(S(C)(=O)=O)c4)n3)ccc21 | 47
40 | O=C(NCCNc1ccnc(NCc2ccc(F)cc2)n1)c1cc2ccccc2s1 [GSK1379944] | 0
41 | CCn1c(-c2nonc2N)nc2c(C#CC(C)(C)O)nc(OCCN)cc21.Cl.Cl [GSK902056] | 0
42 | NC(=O)c1cc(-c2ccccc2)cc2c(C3CCNCC3)c[nH]c12 [GSK301362] | 0
43 | Nc1nc(Nc2ccccc2)cc(-c2ccc3c(N)n[nH]c3c2)n1 [GSK2225749] | 9
44 | Cc1occc1-c1nc(N)c(OC[C@@H](N)Cc2c[nH]c3ccccc23)cc1-c1cc2c(C)n[nH]c2cn1 [GSK1660450] | 0
45 | Cl.Cl.NC[C@H](CC1CCCCC1)NC(=O)c1cc(Br)c(-c2ccnc3[nH]ccc23)s1 [GSK1581427] | 0
46 | Cc1n[nH]c2ccc(-c3cc(OC[C@@H](N)Cc4ccccc4)cnc3-c3ccoc3)cc12.O=C(O)C(F)(F)F.O=C(O)C(F)(F)F [GSK507358] | 36
47 | C[C@@H]1CCN(C(=O)CC#N)C[C@@H]1N(C)c1ncnc2[nH]ccc12 | 0
48 | O=C(NCCCN1CCOC1=O)c1cnc(NCc2cc(Cl)ccc2Cl)nc1NC1CCCC1 | 30
49 | Cc1cc(C(=O)Nc2ccc(Oc3ccc4nc(NC(=O)C5CC5)cn4n3)cc2)nn1-c1ccccc1 | 17
50 | Cc1ccc(-n2nc(C(C)(C)C)cc2NC(=O)Nc2ccc(OCCN3CCOCC3)c3ccccc23)cc1 [GW839464] | 0
51 | Cc1cc2cn[nH]c2cc1-c1cccc2c(N)c(C(N)=O)nnc12 | 45
52 | Cl.Cl.NC[C@H](Cc1ccc(C(F)(F)F)cc1)NC(=O)c1cc(Br)c(-c2ccnc3[nH]ccc23)s1 [GSK1487252] | 0
53 | CN(C)CC(O)COc1ccc(Nc2nccc(-c3cnn4nc(N5CCOCC5)ccc34)n2)cc1 (centres unmarked) [GW767488] | 34

— article PMC5540273 (PLoS ONE, 2017)
